High-throughput results: PubChem, National Center for Advancing Translational Sciences (NCATS)
Hits are enriched below; roughly 7.9% of the tested compounds scored in any of these assays.
MARV entry inh – inhibitors of Marburg virus binding or cell entry | 300,000 tested, 1.8% active | Marburg virus pseudotyped entry inhibition, cell reporter | AID 540276 | Potency, µM (highest dose often 37.8 µM), for inactives: at the highest dose activity change, negative = inhibition, actives largely listed as inhibitors; calls by dose curve; tested in HEK293 cells; note: potency is the fitted concentration of half-maximal effect
LASV entry inh – blocks Lassa virus binding to or entry into cells; Potency, µM (highest dose often 37.9 µM), without a hit: top-dose activity change, negative = inhibition, most hits filed as inhibitors; 300,000 tested, 1.2% active; Lassa virus pseudotype entry inhibition, cell reporter; calls by dose curve; tested in HEK293 cells; note: potency is the fitted concentration of half-maximal effect; nearly all actives have a fitted effect of over 50% in size
HCMV antiviral – blocks human cytomegalovirus replication; 410,000 tested, 4.5% active; HFF cells, HCMV-luciferase reporter, 72 h; active compounds read low; activity change, negative = inhibition, % at 57.5 µM; in the data active = activity change below about -60%; inconclusive = no clear call, values can overlap the other calls; inactive = above about -39%
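HFF cells seeded 16 h at 37C, treated with compounds, infected with luciferase-reporter HCMV at MOI 1 PFU/cell; luciferase read at 72 h post infection, normalized to buffer-only and Salinomycin controls.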
FMDV antiviral – blocks foot and mouth disease virus; AID 1159524; Potency, µM (top dose mostly 57.9 µM), for the others: at the highest dose activity change, negative = inhibition, most hits filed as inhibitors; 410,000 tested, 1.2% active; FMDV antiviral cell-based qHTS; calls by dose curve; tested in HEK293T cells; note: read-out not given here; potency is the fitted concentration of half-maximal effect; nearly all actives have a fitted effect of over 45% in size
HCV inh – HCV inhibition | 340,000 tested, 3.4% active | Potency, µM (highest dose often 41.8 µM), without a hit: at the top dose activity change, negative = inhibition, usual class: inhibitors | AID 651820 | Huh7.5.1 HCVcc-Cre infection, luciferase reporter, 44 h; active = well fitted inhibition curve with a large enough effect; inconclusive = small, poorly fitted or top-dose-only effect, or another doubt; inactive = no such curve, though single readings can be large or run the other way; note: potency is the fitted concentration of half-maximal effect
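HCVcc-Cre virus at an moi near 0.5 was added right after compound to cells cultured 4 h from seeding (1,000 cells/well). Luciferase activity was determined 44 h later, 15 min after substrate addition at RT.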
An asterisk follows results filed as active; ? = inconclusive; . = no result shown; [ ] = dose if it differs, or a comment. % is set by controls: 0 for no effect and ±100 for the full control effect.

SMILES	MARV entry inh	LASV entry inh	HCMV antiviral	FMDV antiviral	HCV inh
O=c1cc2c(nn1Cc1ccc(Cl)cc1)-c1ccccc1CC2	5%	14%	-16	17%	-2%
COc1cc(C(CCN2CCCC2)c2c(OC)cc(OC)c3c(C)cc(=O)oc23)cc(OC)c1OC (stereo unspecified)	.	.	-26	7%	10µM*
CCCc1ccc(C2Sc3ccccc3NC3=C2C(=O)c2ccccc23)cc1 (stereo unspecified)	?	?	-93*	-9%	.
COc1ccccc1CN1CCOc2ccc(C(C)(O)COc3ccccc3)cc2C1 (stereo unspecified)	.	.	.	-6%	.
Cc1nn(CC(=O)N2CCN(c3cccc(Cl)c3)CC2)c(=O)c2c1sc1ccccc12	-8%[46.1 µM]	-18%[46.1 µM]	26	2%	.
CCN(CC)CCNC(=O)c1ccc(NC(=O)c2ccc(Cl)c(S(=O)(=O)N3CCCCCC3)c2)cc1	?	10%	-60*	-29%	14µM*
O=C(CNC(=O)c1ccc(F)cc1)N/N=C/c1cc(Br)ccc1OCc1ccccc1	?	-10%	10	-16%	?
COc1ccc(-c2nnc(C3CCN(C(=O)c4ccccc4F)CC3)o2)cc1	11%[46.1 µM]	10%[46.1 µM]	-105*	?	.
Cc1nc(NC(=O)CC(C)C)sc1-c1csc(Nc2ccc(Cl)cc2Cl)n1	.	.	?	-10%	-28%
CCCn1c(N)c(C(=O)CSc2nncs2)c(=O)[nH]c1=O	.	.	0	-1%	10%
Cc1cc(C)cc(C(=O)NCCn2cc(C(=O)N3CCSCC3)nn2)c1	.	.	.	-2%	.
COc1cccc(C(=O)NC2CCN(C(=O)N3c4ccccc4Sc4ccccc43)CC2)c1	10µM*	?	?	.	?
O=C(CSC(=S)N1CCCC1)c1cc(Br)cc(Br)c1O	?	-37%	?	-15%	13µM*
Cc1ccc(S(=O)(=O)N2CCCOC2CNC(=O)C(=O)NC2CCCC2)cc1 (stereo unspecified)	4%	5%	21	1%	3%
COc1ccc(/C=N/Nc2ncnc3c2[nH]c2ccc(C)cc23)c(OC)c1OC	-16%[46.1 µM]	?	-80*	0%	?
COC(=O)c1ccc(CSc2nnc(-c3c[nH]c4ccccc34)n2-c2ccccc2)cc1	?	?	-31	-21%	22µM*
C/C(=C\c1ccc(N)cc1)c1nc2ccccc2[nH]1	.	.	2	47%	-18%
COC(=O)COc1cccc(NC(=O)c2ccc(Cl)cc2)c1	?	1%	3	-18%	2%
CC(=O)N[C@@H]1C=C[C@@H](CC(=O)NCc2ccc(Cl)cc2)O[C@@H]1CO	.	.	-32	-23%	.
COc1ccc2c([N+](=O)[O-])c(-c3ccccc3)[nH]c2c1	.	.	-20	.	.
Cc1ccc(S(=O)(=O)c2c(C)nn(C(C)(C)C)c2OC(=O)c2ccc(Br)o2)cc1	?	11µM*	-64*	?	?
COc1cccc(CNC(=O)CSc2nnc3c(n2)[nH]c2ccccc23)c1	?	.	19	?	10µM*
COc1ccc(NC(=O)C2CCN(c3nc(C)cc(C)n3)CC2)cc1	0%[46.1 µM]	-7%	3	2%	-8%
CC(=O)OC1CCC2(C)C(CCC3C4CC=C(C(C)=O)C4(C)OC(=O)CC32)C1 (stereo unspecified)	.	.	-76*	13µM*	.
O=C(Cn1ncc2c3ccccc3n(Cc3ccc(F)cc3)c2c1=O)NCc1ccccn1	9%[46.1 µM]	25%[46.1 µM]	-8	-4%	.
SMILES	MARV entry inh	LASV entry inh	HCMV antiviral	FMDV antiviral	HCV inh
CCOC(=O)N1CCC(NC(=O)c2cc(C(=O)NC3CCCC3)ccc2CO)CC1	-4%	.	25	0%	5%
O=C(Nc1ccc(Cl)cc1)c1ccc(CN2CCc3ccccc3C2)cc1	.	.	-19	-4%	1.6µM*
c1ccc(-c2ccc(OCCCNC3CCCC3)cc2)cc1	?	-25%	-21	-29%	11µM*
COc1ccc([N+](=O)[O-])cc1NCc1cccc([N+](=O)[O-])c1	1%[46.1 µM]	?	-3	-11%	4µM*
Cn1cc([N+](=O)[O-])c(C(=O)Nc2ccc(Br)cn2)n1	3%	14%	-65*	15%	11µM*
N/C(=N\OC(=O)N1CCOCC1)c1ccccc1	?	12µM*	?	.	-19%
Cc1oc(C(C)(C)C)cc1C(=O)N1CCN(c2ncccc2C(F)(F)F)CC1	-2%	-23%	-23	-23%	-2%
COc1ccccc1-c1cc(C(=O)N/N=C/c2cccs2)c2ccccc2n1	?	?	?	-23%	?
